Assay results published in PubChem BioAssay (NCI).
About 83,000 compounds went through this panel and 20% of them were active in at least one assay; those are over-represented in the sample as a whole.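 How to read the values: 0–100, growth inhibition (40 = 60% inhibited); 0, no net growth; -100 to 0, cell death (-40 = 40% of starting cells died; -100 = all dead).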 Unmarked numbers belong to inactive results. Calls of active or inactive are those of the source. The calls were made as follows: active = growth percent below 10; inactive = the rest.

Legend:
Assay in all cases: NCI-60 one-dose screen, 48 h (100 = growth as untreated, 0 = no growth, -100 = all killed)
Settings in all cases: 10 µM
[1] = test system: DU-145 prostate
[2] = test system: K-562 leukemia
[3] = test system: MALME-3M melanoma
[4] = test system: MDA-MB-231 breast
[5] = test system: RXF 393 renal
[6] = test system: SF-268 CNS
[7] = test system: SF-295 CNS
[8] = test system: SF-539 CNS
[9] = test system: UACC-257 melanoma
[10] = test system: M14 melanoma
[11] = test system: HT29 colon
[12] = test system: SNB-75 CNS
[13] = test system: SNB-19 CNS
[14] = test system: PC-3 prostate
[15] = test system: SK-MEL-5 melanoma
[16] = test system: UACC-62 melanoma
[17] = test system: LOX IMVI melanoma
[18] = test system: SK-MEL-28 melanoma
[19] = test system: HCT-15 colon
[20] = test system: U251 CNS

| SMILES | growth [1] | growth [2] | growth [3] | growth [4] | growth [5] | growth [6] | growth [7] [%] | growth [8] | growth [9] | growth [10] [%] | growth [11] | growth [12] | growth [13] | growth [14] [%] | growth [15] [%] | growth [16] | growth [17] | growth [18] | growth [19] [%] | growth [20] |
| --- | --- | --- | --- | --- | --- | --- | --- | --- | --- | --- | --- | --- | --- | --- | --- | --- | --- | --- | --- | --- |
| O=C1CCn2c1c(O)c1ccccc1c2=O | 114% | 130% | 124% | 115% | 111% | 114% | 97.2 | 113% | 99.8% | 107 | 108% | 86.6% | 110% | 100 | 103 | 113% | 107% | 107% | – | – |
| COC(=O)C1OC1c1cc([N+](=O)[O-])ccc1OC (stereo not drawn) | 109% | 95.5% | 102% | 123% | 99.8% | 102% | 100 | 98.4% | 117% | – | 117% | 90.6% | 110% | 96 | 98.8 | 106% | 93.4% | 109% | 103 | – |
| CN(C)CCCOc1ccc(OCCCN(C)C)c2c1C(=O)c1ccccc1C2=O | 4.83% (active) | 7.12% (active) | -43% (active) | -20.5% (active) | -9.08% (active) | -4.36% (active) | 14.4 | -1.42% (active) | 5.21% (active) | – | -20.6% (active) | -20.6% (active) | 7.81% (active) | 11 | 10.5 | -46.4% (active) | -13.2% (active) | -4.67% (active) | 91.5 | 5.27% (active) |
| CC(=O)OC/C=C(/C)C[P+](c1ccccc1)(c1ccccc1)c1ccccc1 | 58.3% | 28.4% | 61.7% | 75.2% | 98% | 76.7% | 41.6 | 64.2% | 69.7% | – | 59.8% | 76.8% | 47% | 41.3 | 43.1 | 47.6% | 55.2% | 69% | 73.3 | 35.8% |
| COc1ccc(/C(C#N)=C/c2cccc(OC)c2OC)cc1 | 106% | 33.3% | 73.2% | 83.3% | 85.7% | 92.5% | 75.3 | 94.6% | 78% | 86 | 59.8% | 91.3% | 84.3% | 82 | 73.1 | 70.5% | 84.1% | 84.5% | – | – |
| CNC(=O)c1cc(Oc2ccc3c(c2)sc2nc(-c4ccc(NC(=O)Nc5ccc(Cl)c(C(F)(F)F)c5)cc4)cn23)ccn1 | 75.5% | 74.7% | 83.7% | 77.4% | 84.6% | 84.8% | 76.3 | 56.2% | – | 85.5 | 67.2% | 66.6% | 85.7% | 64 | 86.6 | 88% | 76.1% | – | 71.4 | 61.9% |
| O=C1c2ccccc2C(=O)c2c1ccc(C(Br)Br)c2[N+](=O)[O-] | 59.4% | -7.68% (active) | -17.5% (active) | -21.4% (active) | 48.6% | 19.1% | 92.8 | 90.2% | 95.2% | – | 46.1% | 109% | 60.9% | 19.2 | 60.8 | 27.6% | -65.3% (active) | 102% | 38.3 | 9.58% (active) |
| Cc1[nH]c2ccccc2c1/C=N/Nc1ncnc2sc3c(c12)CCN(CC(=O)OC(C)(C)C)C3 | 80.5% | 22.3% | 120% | 84.5% | -0.516% (active) | 93.8% | 88.8 | 62.7% | 63.6% | – | 41.8% | 63.4% | 93.3% | 69.2 | 60.8 | 81.9% | 83.6% | 80.7% | 30.1 | 78.2% |
